According to publication PMC13541613, “GHT-SELEX demonstrates unexpectedly high intrinsic sequence specificity and complex DNA binding of many human transcription factors”:

Biological target: ZNF721 DBD2 (Homo sapiens, UniProt Q8TF20-2 395-923)
Assay: HT-SELEX; 20 mM HEPES pH 7, 140 mM KCl, 5 mM NaCl, 1 mM K2HPO4, 2 mM MgSO4, 100 uM EGTA, ZnSO4, 0.1% Tween20; room temperature, 1 h; high values mean tight binding
Conditions: protein: ivt; tags: eGFP (N-terminal); dsDNA, one strand shown
Summary of the method: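 Bead-immobilised tagged transcription factor (full-length or DNA-binding-domain fragment), made in HEK293 lysate or cell-free extract, was incubated with a randomized 40-base DNA library. Binding was for 1 h at room temperature in HEPES/KCl low-stringency buffer with Tween20. After washing and heat elution, bound DNA was PCR-amplified over successive cycles and Illumina-sequenced (~3 million 60 bp reads per sample). Binding signal is a relative k-mer count in selected reads; higher means tighter binding.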

Chain of ZNF721 DBD2 (Q8TF20 383-911): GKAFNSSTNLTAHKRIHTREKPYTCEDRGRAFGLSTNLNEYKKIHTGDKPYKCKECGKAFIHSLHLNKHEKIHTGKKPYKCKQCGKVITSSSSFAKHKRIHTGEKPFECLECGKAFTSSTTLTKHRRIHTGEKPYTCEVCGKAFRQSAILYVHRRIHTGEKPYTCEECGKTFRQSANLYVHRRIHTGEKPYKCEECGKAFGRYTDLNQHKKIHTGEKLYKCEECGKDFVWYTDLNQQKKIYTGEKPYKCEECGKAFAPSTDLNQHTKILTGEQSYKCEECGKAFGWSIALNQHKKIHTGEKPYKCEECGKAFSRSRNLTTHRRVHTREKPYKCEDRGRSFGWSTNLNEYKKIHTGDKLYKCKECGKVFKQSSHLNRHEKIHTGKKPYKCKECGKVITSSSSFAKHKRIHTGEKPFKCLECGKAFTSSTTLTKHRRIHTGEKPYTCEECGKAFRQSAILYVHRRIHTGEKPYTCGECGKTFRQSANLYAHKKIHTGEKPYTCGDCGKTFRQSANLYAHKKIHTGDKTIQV

| Sequence | binding signal [relative 10-mer count] |
| --- | --- |
| AAAAAGCATC | 0.0225 |
| CAGCGTCTCC | 0.722 |
| CCTCCGCCCC | 0.003 |
| CCTCCCCCCG | 0.00348 |
| CCGCCCGCCC | 0.00192 |
| AAAAGCAGCC | 0.112 |
| CACCTCCCCA | 0.00348 |
| CACACCCCAC | 0.00419 |
| AGTGTATCCA | 0.197 |
| CCACGCCCCC | 0.0024 |
| CCCCTCTCCC | 0.00204 |
| AGCATACCCT | 0.416 |
| GAAGCGTACC | 0.0018 |
| AAAGCAGCAT | 0.366 |
| ACCCACCCGC | 0.00276 |
| AGCATACCCA | 0.366 |
| CCCCCAGCCC | 0.00252 |
| ACCCCCCTCC | 0.00336 |
| ACCACCCGCC | 0.00312 |
| TCCCACCCCA | 0.00372 |

| Sequence | binding signal [relative 10-mer count] |
| --- | --- |
| ACAGCGTTAC | 0.207 |
| CCACCCCTCC | 0.00491 |
| CCCCCCACGC | 0.00324 |
| CACCCTACCC | 0.00491 |
| CCACCCACAC | 0.00635 |
| CCCCCACCGC | 0.00479 |
| CCACCCTACC | 0.00839 |
| CCCCTCCCCG | 0.00216 |
| CCCCCCCCCA | 0.00312 |
| CCTCCCGCCC | 0.00264 |
| CCCCCTACCC | 0.003 |
| GCCCCCACCC | 0.00407 |
| GCATACCCTA | 0.217 |
| CCCACCGTCC | 0.00395 |
| AGCTATACCA | 0.003 |
| AAAAGCGTAC | 0.0176 |
| CACCACCCCG | 0.00312 |
| CCTCCACCCC | 0.00455 |
| CCCCTACCCC | 0.00384 |
| CACCCCTCCC | 0.00336 |
